Measured values from PubChem BioAssay AID1851 (National Center for Advancing Translational Sciences (NCATS), 2009).
The campaign covered roughly 16,000 compounds. About 5,700 (36%) were called active. Another 24% or so got no clear call; they are omitted. Calls follow the shape of the dose curve; as a rule, active = well fitted curve in the direction sought with a large enough effect; inconclusive = small, poorly fitted or top-dose-only effect, or effect the other way; inactive = no such curve, though single readings can be large or run the other way. The list shows a part of the results.

These molecules were tested against Cytochrome P450 1A2 (Homo sapiens) (UniProt P05177) (assay: Cytochrome panel assay with activity outcomes). Details: recombinant CYP, pro-luciferin dealkylation, luminescence, p450-cyp1a2; series mostly up to 57.1 µM.
Sequence of Cytochrome P450 1A2 (Homo sapiens) (P05177 whole entry, looked up): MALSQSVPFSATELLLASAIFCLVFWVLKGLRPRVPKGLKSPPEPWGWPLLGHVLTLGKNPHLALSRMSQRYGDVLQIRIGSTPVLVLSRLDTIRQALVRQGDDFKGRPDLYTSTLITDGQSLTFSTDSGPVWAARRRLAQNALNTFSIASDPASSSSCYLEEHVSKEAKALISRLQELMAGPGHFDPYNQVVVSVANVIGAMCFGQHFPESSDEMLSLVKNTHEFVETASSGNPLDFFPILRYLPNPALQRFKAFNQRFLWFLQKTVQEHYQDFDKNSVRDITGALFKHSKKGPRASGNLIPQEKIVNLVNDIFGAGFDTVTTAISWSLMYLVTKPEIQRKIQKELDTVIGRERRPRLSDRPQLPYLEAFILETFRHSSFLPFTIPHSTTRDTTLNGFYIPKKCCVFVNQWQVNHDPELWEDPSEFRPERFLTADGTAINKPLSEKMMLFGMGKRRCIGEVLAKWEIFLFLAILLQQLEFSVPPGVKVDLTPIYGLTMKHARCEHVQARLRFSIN
% is scaled to controls: 0 for no effect and ±100 for the full control effect.

AC50, active:
CCOC(=O)c1c(C(C)(C)C)oc2ccc(O)cc12 0.251 µM, O=C(NCCc1cccs1)C1CC(c2c(Cl)cccc2Cl)=NO1 (stereo unspecified) 0.501 µM, O=C(NNc1cccc(Cl)n1)Nc1ccccc1Cl 2.51 µM, CCCCc1[nH]c(=O)c(C#N)c2c1CCCC2 5.01 µM, S=C(NCCSCc1c(Cl)cccc1Cl)Nc1ccccc1 1.41 µM, CCc1ccc(C(=O)CN(C#N)c2nc(C)cc(C)n2)cc1 15.8 µM, Cn1c(=O)c2[nH]c(-c3ccccc3)nc2n(C)c1=O 2 µM, Cc1ccc2nc(Nc3nc(-c4ccccc4)cc(=O)[nH]3)nc(C)c2c1 4.47 µM, Clc1cccc(N/N=C/c2ccc(N3CCOCC3)cc2)c1 2.51 µM, O=c1ccn(-c2cccc(C(F)(F)F)c2)nc1-c1ccn(-c2ccccc2F)n1 5.62 µM, CCOc1cc(C#N)c(NC(=O)c2cccnc2)cc1OCC 20 µM, Cc1cc(Br)ccc1NC(=O)CCSc1ccccc1 4.47 µM, CN(C)c1ccc(N=Nc2cccc3ccoc23)cc1 0.251 µM, Cc1cccc(C2NC(=O)c3c(sc(C)c3C)N2)c1O (stereo unspecified) 3.55 µM, c1ccc2c(c1)oc1c(NCCCn3ccnc3)ncnc12 0.0562 µM, Cc1nc2cnc(Oc3ccccc3)nc2n(-c2ccccc2)c1=O 10 µM

AC50, inactive:
O=C(COC(=O)c1cccc(S(=O)(=O)N2CCN(c3ccccc3)CC2)c1)NCc1ccco1, Cc1cc(NC(=O)c2c([N+](=O)[O-])cnn2C)no1, Cc1nonc1NC(=O)N1CCCC1, CN(C)CC[C@H](c1ccc(Cl)cc1)c1ccccn1, O=C(O)CCCCCNC(=O)c1ccccc1Br, CC(=O)NS(=O)(=O)c1ccc(NC(=O)NC2CCCCC2)cc1, CC(N)=NCc1cccc(CN)c1, O=C(CNC(=O)/C(=C\c1ccccc1)NC(=O)c1ccc(Br)cc1)OCc1ccccc1, O=C(O)CC(c1ccccc1)n1cnnn1 (stereo unspecified), COc1ccc(N2CCN(Cc3nc4c(c(=O)n(C)c(=O)n4C)n3CC(C)=O)CC2)cc1, CCC/C=C(\CCC)C(NC(=O)Oc1ccc(F)cc1)c1ccc(C(=O)OC)cc1 (stereo unspecified), O=C1c2ccccc2C(=O)N1CC1c2ccccc2CCN1S(=O)(=O)c1ccccc1 (stereo unspecified)

activity, negative = inhibition, inactive:
NC1=C2NC=N[C@@H]2N(C/C=C\c2ccccc2)C=N1 -12.4% [at 2.29 µM], CN1C[C@H](c2ccccc2)C(O)([C@]2(c3ccccc3)CN(C)C[C@@H](c3ccccc3)C2=O)[C@H](c2ccccc2)C1 (stereo partly specified) -5.45% [at 11.4 µM], CN(C)CCCN1CCC2(CCC(C(C)(C)C)CC2)CC1 -1.31% [at 11.4 µM]
